The source made the active and inactive calls.
Tests used:
[1] = test system: Human papillomavirus type 1a protein E7 (residues 44-93); experiment: small molecules binding HPV E7 44-93 – biochemical, small-molecule microarray, residues 44-93, 635 nm fluorescence, primary screen (AID 1108); details: fluorescence 635 nm, higher = more signal;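 further: E7 fragment applied at 1 µg/mL in TBST for 1 h at 4 C; score combines spot fluorescence with its signal to noise ratio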
[2] = hepatitis C replication reporter changes, two-sided – Huh7 cells, luciferase reporter, HCV replication inhibitor project, primary screen (AID 1109); details: Huh7 HCV replicon luciferase reporter, 48 h; higher = more signal;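 further: huh7 hepatoma cells harbouring a luciferase neomycin HCV replicon reporter; luciferase luminescence as measure of HCV replicon replication; test concentration not given here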
[3] = molecular target: Left-right determination factor 2 (Homo sapiens) (UniProt O00292); experiment: small molecules binding LEFTY2 protein – biochemical, small-molecule microarray, 635 nm fluorescence scan, primary screen (AID 1110); details: higher = more signal
[4] = molecular target: Calmodulin-1 (Homo sapiens) (UniProt P0DP23); experiment: small molecules binding calmodulin-1 with EGTA – biochemical, small-molecule microarray, Cy5-labelled CALM1, profiling panel (AID 1111); details: Cy5-CALM1 binding fluorescence, higher = more signal;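 further: labelled calmodulin applied in Tris saline Tween buffer holding calcium plus EGTA and DTT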
[5] = molecular target: Calmodulin-1 (Homo sapiens) (UniProt P0DP23); experiment: small molecules binding Ca-loaded calmodulin-1 – biochemical, small-molecule microarray, Cy5-labelled CALM1, plus calcium, artefact control for SMM control-protein annotation, profiling panel (AID 1112); details: Cy5-CALM1 binding fluorescence, higher = more signal;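 further: score merges spot fluorescence with signal to noise from triplicate slides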
[6] = probe aWnt5a binding to arrayed compounds – biochemical, biotinylated probe, 635/667 nm fluorescence, primary screen (AID 1113); details: small-molecule microarray, higher = more signal;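 further: score merges 667 nm fluorescence intensity with signal-to-noise per printed feature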
[7] = probe aShh binding to arrayed compounds – biochemical, biotinylated probe, 635/667 nm fluorescence, primary screen (AID 1114); details: small-molecule microarray, higher = more signal;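 further: probe is biotin-labelled aShh protein from a stem cell growth factor screen; measures binding of labelled protein to compounds printed on the slide; score merges feature fluorescence at 667 nm with signal-to-noise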
[8] = probe aNog binding to arrayed compounds – biochemical, biotinylated probe, 635/667 nm fluorescence, primary screen (AID 1115); details: small-molecule microarray, higher = more signal;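 further: probe is biotinylated aNog protein used at 0.15 µg/mL for 1 h at 4 C; z-score combines 667 nm fluorescence of each spot with its signal to noise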
[9] = molecular target: Torsin-1A-interacting protein 1 (Homo sapiens) (UniProt Q5JTV8); experiment: compound microarray binding of lysate hLAP1 – cell lysate, small-molecule microarray, COS7 lysate, 635/667 nm fluorescence, primary screen (AID 1116); details: 635 nm fluorescence, higher = more signal
[10] = molecular target: Alpha-bungarotoxin (Bungarus multicinctus) (UniProt P60615); experiment: compounds binding labelled alpha-BTX control protein – biochemical, small-molecule microarray, Alexa647 label, 635/667 nm fluorescence, artefact control for SMM control protein annotation, profiling panel (AID 1117); details: alpha-BTX-A647 binding fluorescence, higher = more signal
Albumin (Bos taurus) = Albumin (Bos taurus) (UniProt P02769); experiment: compounds binding labelled BSA control protein – biochemical, small-molecule microarray, Alexa647 label, 635/667 nm fluorescence, artefact control for SMM control protein annotation, profiling panel (AID 1118); details: BSA-A647 binding, fluorescence 635 nm, higher = more signal;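 further: score merges 667 nm emission intensity and signal-to-noise per printed compound spot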
[11] = probe aXIP binding to arrayed compounds – biochemical, NeuroSMM set, 635/667 nm fluorescence, primary screen (AID 1119); details: small-molecule microarray, higher = more signal, called active from +8 up or from −8 down;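 further: probe is the protein aXip251-270 applied at 1 µg/mL to compound-printed slides; binding of probe to printed compounds measured as 667 nm fluorescence plus signal to noise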
[12] = probe aNOTCH3 binding on compound microarray – biochemical, small-molecule microarray, 635/667 nm fluorescence, primary screen (AID 1120); details: higher = more signal;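 further: probe is a biotin-tagged antibody raised against NOTCH3 rather than NOTCH3 protein; score merges spot fluorescence near 667 nm with spot signal to noise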
[13] = probe aNOTCH2 binding on compound microarray – biochemical, small-molecule microarray, 635/667 nm fluorescence, primary screen (AID 1121); details: higher = more signal;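 further: score merges feature fluorescence read at 667 nm with its signal to noise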
[14] = molecular target: Carbonic anhydrase 2 (Homo sapiens) (UniProt P00918); experiment: compounds binding carbonic anhydrase 2 – biochemical, small-molecule microarray, Alexa647-labelled CAII, profiling panel (AID 1122); details: CAII-A647 binding fluorescence, higher = more signal
[15] = COS7 lysate on small-molecule microarray, probe aHis, 635 nm (AID 1123); details: COS7 cell lysate, fluorescence, higher = more signal;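 further: z-score combines 667nm fluorescence intensity with signal-to-noise per printed compound spot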
[16] = probe aLAP1 signal on lysate-treated microarray – cell lysate, small-molecule microarray, COS7 lysate, primary screen (AID 1124); details: probe aLAP1, fluorescence, higher = more signal;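 further: lysate comes from COS7 cells expressing LAP1 and is applied at 0.3 µg/mL; score merges spot fluorescence near 667 nm with signal-to-noise over triplicate slides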
Sam68 (KHDRBS1) = experiment: compounds binding KHDRBS1 protein – biochemical, small-molecule microarray, 635 nm fluorescence, primary screen (AID 1125); details: higher = more signal;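 further: score merges 667 nm channel intensity with signal to noise over triplicate slides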
[17] = test system: Chordin-like protein 2 (CHRDL2); experiment: compounds binding chordin-like 2 – biochemical, small-molecule microarray, 635 nm fluorescence, primary screen (AID 1126); details: fluorescence 635 nm, higher = more signal;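 further: printed compound slides probed with Chrdl2 protein at 4 µg/mL for 1 h at 4 C; score merges 667 nm emission intensity with signal to noise over three replicate slides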
[18] = molecular target: Concanavalin-A (Canavalia ensiformis) (UniProt P02866); experiment: compounds binding concanavalin A lectin – biochemical, small-molecule microarray, Alexa647 label, 635 nm, artefact control for SMM control protein annotation, primary screen (AID 1127); details: ConA-A647 binding fluorescence, higher = more signal;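 further: z combines 667 nm emission intensity with signal-to-noise across three replicate slides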
Concanavalin-A (Canavalia ensiformis), sequence (P02866 whole entry, looked up): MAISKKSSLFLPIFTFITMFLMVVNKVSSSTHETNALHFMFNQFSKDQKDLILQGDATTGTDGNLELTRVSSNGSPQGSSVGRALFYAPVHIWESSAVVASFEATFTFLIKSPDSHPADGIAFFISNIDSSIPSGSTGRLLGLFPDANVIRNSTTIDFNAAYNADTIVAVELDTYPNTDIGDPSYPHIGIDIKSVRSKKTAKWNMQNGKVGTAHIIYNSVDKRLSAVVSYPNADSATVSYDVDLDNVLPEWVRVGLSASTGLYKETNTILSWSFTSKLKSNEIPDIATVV

Albumin (Bos taurus), sequence (P02769 whole entry, looked up): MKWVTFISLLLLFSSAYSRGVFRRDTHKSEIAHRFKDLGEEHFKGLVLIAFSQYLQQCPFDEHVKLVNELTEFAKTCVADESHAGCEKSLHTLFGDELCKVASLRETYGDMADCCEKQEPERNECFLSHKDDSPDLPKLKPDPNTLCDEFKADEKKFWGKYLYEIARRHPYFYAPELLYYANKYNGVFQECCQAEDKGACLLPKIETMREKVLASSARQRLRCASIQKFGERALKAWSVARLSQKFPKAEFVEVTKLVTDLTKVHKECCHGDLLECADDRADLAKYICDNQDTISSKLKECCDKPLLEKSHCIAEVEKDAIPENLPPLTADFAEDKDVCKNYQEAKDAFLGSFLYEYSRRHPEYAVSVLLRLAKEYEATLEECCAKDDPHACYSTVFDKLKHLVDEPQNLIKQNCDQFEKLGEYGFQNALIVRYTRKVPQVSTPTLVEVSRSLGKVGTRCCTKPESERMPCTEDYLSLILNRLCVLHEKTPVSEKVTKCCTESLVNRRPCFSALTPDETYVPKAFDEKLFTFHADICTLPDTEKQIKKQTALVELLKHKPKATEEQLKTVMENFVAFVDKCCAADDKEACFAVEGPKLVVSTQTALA
Alpha-bungarotoxin (Bungarus multicinctus), sequence (P60615 whole entry, looked up): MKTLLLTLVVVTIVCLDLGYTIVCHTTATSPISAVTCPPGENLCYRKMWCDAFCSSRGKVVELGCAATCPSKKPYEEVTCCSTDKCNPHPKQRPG
Left-right determination factor 2 (Homo sapiens), sequence (O00292 whole entry, looked up): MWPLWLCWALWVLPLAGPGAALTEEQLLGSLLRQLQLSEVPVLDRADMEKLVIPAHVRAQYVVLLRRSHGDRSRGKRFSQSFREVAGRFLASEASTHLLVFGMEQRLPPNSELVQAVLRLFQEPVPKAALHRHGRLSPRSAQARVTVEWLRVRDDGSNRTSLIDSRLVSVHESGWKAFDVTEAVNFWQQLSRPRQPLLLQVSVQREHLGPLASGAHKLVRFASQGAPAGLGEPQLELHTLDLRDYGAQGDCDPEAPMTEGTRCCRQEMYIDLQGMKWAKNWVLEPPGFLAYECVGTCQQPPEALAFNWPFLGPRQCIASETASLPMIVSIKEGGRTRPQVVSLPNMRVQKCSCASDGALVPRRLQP
Torsin-1A-interacting protein 1 (Homo sapiens), sequence (Q5JTV8 whole entry, looked up): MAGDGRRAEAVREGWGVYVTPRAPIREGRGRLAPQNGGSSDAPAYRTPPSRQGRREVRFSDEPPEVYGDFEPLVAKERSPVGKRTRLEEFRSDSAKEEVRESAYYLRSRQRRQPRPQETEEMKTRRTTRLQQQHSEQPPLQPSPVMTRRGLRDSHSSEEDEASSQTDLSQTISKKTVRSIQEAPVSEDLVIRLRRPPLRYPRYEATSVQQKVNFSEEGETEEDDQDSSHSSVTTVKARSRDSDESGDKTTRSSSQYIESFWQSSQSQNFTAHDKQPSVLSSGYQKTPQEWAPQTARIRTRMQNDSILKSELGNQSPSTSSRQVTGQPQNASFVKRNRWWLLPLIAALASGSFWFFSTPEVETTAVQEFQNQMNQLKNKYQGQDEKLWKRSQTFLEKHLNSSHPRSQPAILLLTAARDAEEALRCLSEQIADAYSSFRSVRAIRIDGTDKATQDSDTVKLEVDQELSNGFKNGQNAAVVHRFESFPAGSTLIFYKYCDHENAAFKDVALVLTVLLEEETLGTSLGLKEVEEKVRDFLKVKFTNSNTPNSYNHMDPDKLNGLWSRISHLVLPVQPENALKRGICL

Row | Compound | composite z-score [1] | z-score [2] | composite z-score [3] | composite z-score [4] | composite z-score [5] | composite z-score [6] | composite z-score [7] | composite z-score [8] | composite z-score [9] | composite z-score [10] | composite z-score (Albumin (Bos taurus)) | composite Z-score [11] | composite z-score [12] | composite z-score [13] | composite z-score [14] | composite z-score [15] | composite z-score [16] | composite z-score (Sam68 (KHDRBS1)) | composite z-score [17] | composite z-score [18]
1 | COC(=O)[C@@]1(Cc2ccc(OC)cc2)[C@H]2c3cc(C(=O)N4CCCC4)n(Cc4c(-c5ccccc5)noc4C)c3C[C@H]2CN1C(=O)c1ccccc1 | 1.41 | -2.21 | -0.181 | 1.5 | 0.716 | 0.42 | 0.268 | 1.85 | 0.764 | 0.818 | 0.634 | 0.216 (inactive) | 0.576 | 0.251 | 0.446 | 3.24 | 0.214 | 1.35 | -0.748 | 0.978
2 | CC(C)[Si](C#CCCCC#N)(O[C@H](c1ccccc1)c1cn([C@H](CO)Cc2ccccc2)nn1)C(C)C | 0.385 | -1.33 | 0.36 | 1.11 | 0.295 | -0.0459 | -0.0793 | 0.0392 | 0.222 | 0.559 | 0.992 | 0.727 (inactive) | -0.15 | -0.161 | 0.456 | 0.605 | 0.936 | 1.11 | -0.006 | 1.16
3 | CCOC(=O)C[C@H]1[C@H](OC(=O)Cc2ccc3c(c2)OCO3)[C@@H](NC(=O)Cc2ccc(OC)cc2)c2cc(OCCCO)ccc2N1C(=O)c1ccc2ccccc2n1 | 0.189 | -0.763 | 0.155 | -0.22 | -0.0545 | -0.0792 | 0.23 | -0.134 | 0.526 | 0.424 | 0.857 | -0.802 (inactive) | -0.0768 | -0.11 | 0.154 | 1.15 | 0.199 | 0.489 | 0.276 | -0.533
4 | O=C1O[C@@H](c2ccccc2)[C@@H](c2ccccc2)N2[C@@H](c3ccc(OCCO)cc3)[C@]3(C(=O)Nc4ccccc43)[C@@H](C(=O)O)[C@H]12 | 0.908 | -1.47 | -0.318 | -0.0663 | 0.883 | 0.779 | 0.297 | 2.26 | -0.308 | 0.323 | -0.0883 | -0.24 (inactive) | 1.09 | 0.464 | 0.745 | 1.03 | 0.741 | 0.428 | -0.12 | 0.539
5 | CN1C(=O)C2C=CC(C(O)c3ccccn3)N(N(c3ccccc3)c3ccccc3)C2C1=O (stereo not given) | -0.686 | -0.276 | -0.0321 | 0.0023 | -0.0692 | -0.0735 | 0.0684 | 0.427 | 1.07 | 0.451 | 0.206 | 1.31 (inactive) | -0.004 | -0.0166 | 0.822 | -0.123 | 1.04 | -0.349 | 0.227 | 0.291
6 | N#Cc1ccc(NN2C(C(O)c3ccc(F)cc3)C=CC3C(=O)N(c4ccccc4)C(=O)C32)cc1 (stereo not given) | 0.771 | -0.41 | -0.81 | 2.39 | 1.04 | 0.0334 | -0.0578 | 1.83 | 2.24 | 1.05 | 0.824 | 0.383 (inactive) | -0.16 | -0.138 | 0.318 | 2.59 | 0.905 | -0.306 | -1.55 | 0.536
7 | COc1ccc(CCNC(=O)[C@@]2(Sc3ccc(C)cc3)CC(=O)N(C3Cc4ccccc4C3)[C@@H]2c2ccc(CO)cc2)cc1 | 1.42 | -3.04 | 1.25 | 1.07 | 0.616 | 0.0799 | 0.171 | 0.557 | 2.01 | 0.535 | 0.575 | -0.413 (inactive) | 0.0522 | 0.0407 | 0.274 | 1.23 | 0.661 | 1.3 | 1.5 | 1.14
8 | O=C1OCC=C[C@H]2OC34C=CCN(Cn5nnc6ccccc65)C(=O)[C@H]3N(CCCO)C(=O)[C@@H]4[C@@H]12 (stereo not given in full) | -0.408 | 0.424 | -0.573 | -0.0941 | 0.449 | -0.26 | 0.381 | 0.0517 | 0.529 | -1.11 | -0.877 | -0.309 (inactive) | -0.279 | -0.185 | 0.847 | -0.145 | -0.124 | -0.196 | -0.682 | -0.0288
9 | CCCCC(O)C1C=CC2C(=O)N(c3ccccc3)C(=O)C2N1Nc1ccc(C(C)C)cc1 (stereo not given) | 1.41 | 0.318 | 0.154 | 1.25 | 0.304 | 0.0974 | 0.0875 | -0.503 | -0.236 | 1.06 | 0.898 | -0.535 (inactive) | 0.315 | -0.0073 | 0.712 | 2.85 | 0.201 | 1.32 | -0.408 | 1.07
10 | CCCC[C@@H]1C[C@H]1[C@@H](NC(=O)c1ccccc1)c1ccc(C(F)(F)F)cc1 | -1.52 | -0.444 | -1.06 | -0.17 | 0.87 | -0.0084 | -0.296 | -0.194 | -0.309 | -0.501 | -0.0844 | -0.157 (inactive) | 0.0562 | -0.0698 | 0.009 | -0.511 | -0.134 | -1.5 | -1.15 | -0.917
11 | C=CCOC(=O)[C@H]1[C@@H]2C(=O)O[C@@H](c3ccccc3)[C@@H](c3ccccc3)N2[C@@H](c2ccc(OCCOC(=O)[C@@H]3C[C@@H]4C(=O)N[C@@H](CCCCNC(C)=O)C(=O)N4[C@@H]3c3ccc(O)cc3)cc2)[C@]12C(=O)Nc1ccc(I)cc12 | 1.37 | -1.14 | 0.637 | 0.48 | -0.215 | -0.0519 | 0.131 | 0.381 | 1.65 | 1.78 | -0.689 | 1.53 (inactive) | 0.108 | 0.0083 | 0.631 | 1.69 | 0.719 | 1.29 | 1.01 | 0.764

Reference: PubChem BioAssay
